# Measurements from PubChem BioAssay (NCATS).
# “And” between values parts separate entries of the source, which are not always exact repeats. Identical values can stand only once. Records with an inconclusive call do not appear. A call without a number means that no potency is given here. The source made the active and inactive calls. Unless noted, calls follow the shape of the dose curve; as a rule, active = well fitted curve in the direction sought with a large enough effect; inconclusive = small, poorly fitted or top-dose-only effect, or another doubt; inactive = no such curve, though single readings can be large; an effect the other way counts as inactive or inconclusive.
# Experiments:
# [1] = target: Cytochrome P450 1A2 (Homo sapiens) (UniProt P05177); test: p450-cyp1a2 (AID 410; calls by dose curve; also: potency is read from the fitted curve at half-maximal effect)
# Cytochrome P450 1A2 (Homo sapiens), sequence (P05177 whole entry, looked up): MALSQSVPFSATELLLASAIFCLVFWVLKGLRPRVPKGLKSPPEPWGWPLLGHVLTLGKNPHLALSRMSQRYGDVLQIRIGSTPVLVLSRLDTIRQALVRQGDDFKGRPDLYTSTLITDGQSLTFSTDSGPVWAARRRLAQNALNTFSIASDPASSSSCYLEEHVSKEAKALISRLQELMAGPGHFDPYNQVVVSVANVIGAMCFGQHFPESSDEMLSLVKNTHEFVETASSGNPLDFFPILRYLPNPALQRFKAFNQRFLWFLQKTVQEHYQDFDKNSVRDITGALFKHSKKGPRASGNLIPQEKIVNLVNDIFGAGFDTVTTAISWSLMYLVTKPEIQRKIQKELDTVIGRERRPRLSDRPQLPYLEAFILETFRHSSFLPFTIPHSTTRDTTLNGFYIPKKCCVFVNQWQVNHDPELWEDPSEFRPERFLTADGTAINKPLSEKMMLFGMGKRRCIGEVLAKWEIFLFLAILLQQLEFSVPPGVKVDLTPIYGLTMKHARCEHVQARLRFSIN
# Procedure, shortened: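 Human CYP1A2 (20nM) demethylated Luciferin-ME at its Km (100uM) in 100mM KPO4. After 10 min compound preincubation, NADPH regeneration ran the reaction 60 min at room temperature. Luciferin was read by luminescence, normalized to 57 uM furafylline.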
# [2] = NFAT Signaling Pathway (AID 444; active = well fitted curve in either direction with a large enough effect, not every such curve was filed as active;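 also: carbachol stimulus at about its EC50 of 1 µM final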); conditions: Jurkat NFAT-bla M1, carbachol, beta-lactamase ratio, 5 h; at 38 µM (top of the series)
# Procedure, shortened: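 Jurkat cells with NFAT-driven β-lactamase reporter and co-expressed M1 receptor, stimulated with carbachol (final 1 uM, ~EC50), compound titration, 5 h at 37 °C. CCF4 loaded 1 h at RT; 460/530 nm ratio gave %activity and AC50.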
# [3] = target: Glucocorticoid receptor (Homo sapiens) (UniProt P04150); test: GR-GFP Redistribution (AID 450;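 active = compounds whose dose series gives a full or clear partial fitted curve of increased nuclear translocation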; also: potency is read from the fitted curve at half-maximal effect); conditions: U2OS GR-GFP nuclear translocation, laser cytometry, 2 h
# Glucocorticoid receptor (Homo sapiens), sequence (P04150 whole entry, looked up, the tested form may be a part): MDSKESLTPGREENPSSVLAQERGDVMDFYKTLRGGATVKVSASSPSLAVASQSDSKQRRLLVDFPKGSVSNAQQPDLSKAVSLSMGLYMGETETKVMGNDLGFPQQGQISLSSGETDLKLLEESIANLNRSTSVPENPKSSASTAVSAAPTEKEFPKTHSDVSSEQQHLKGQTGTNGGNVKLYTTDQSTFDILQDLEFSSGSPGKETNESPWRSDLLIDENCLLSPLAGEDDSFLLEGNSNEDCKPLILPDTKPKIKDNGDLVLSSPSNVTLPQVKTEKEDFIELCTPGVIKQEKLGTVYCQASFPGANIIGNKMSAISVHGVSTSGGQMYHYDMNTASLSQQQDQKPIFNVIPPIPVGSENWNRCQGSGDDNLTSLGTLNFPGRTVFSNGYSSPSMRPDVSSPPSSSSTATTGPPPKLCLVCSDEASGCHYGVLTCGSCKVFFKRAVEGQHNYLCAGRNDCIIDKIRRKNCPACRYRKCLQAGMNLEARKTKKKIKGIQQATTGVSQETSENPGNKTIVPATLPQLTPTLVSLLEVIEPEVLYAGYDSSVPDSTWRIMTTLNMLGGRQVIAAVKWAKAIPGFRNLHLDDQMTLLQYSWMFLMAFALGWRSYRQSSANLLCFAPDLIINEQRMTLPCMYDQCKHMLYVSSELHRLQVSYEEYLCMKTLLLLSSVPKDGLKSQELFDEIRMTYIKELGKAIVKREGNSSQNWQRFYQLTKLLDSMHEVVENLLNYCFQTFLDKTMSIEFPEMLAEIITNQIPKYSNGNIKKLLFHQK
# [4] = target: Glucocorticoid receptor (Homo sapiens) (UniProt P04150); test: GR-EFC Redistribution (AID 451; calls by dose curve; also: potency is read from the fitted curve at half-maximal effect); conditions: CHO-K1 GR-EFC translocation, beta-gal luminescence, 2 h
# Procedure, shortened: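 CHO-K1 cells expressing nuclear EA and GR-ED fragments of b-gal; compounds titrated up to 46 uM final, 2 h at 37 C. GR nuclear translocation read as complemented b-gal luminescence after 1 h RT detection.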
# [5] = target: Mitogen-activated protein kinase 10 (Mus musculus) (UniProt Q61831); test: JNK3 AlphaScreen Assay (AID 530; active = well fitted curve in either direction with a large enough effect, not every such curve was filed as active;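 also: kinase came from lysate of stimulated human HepG2 cells; potency is read from the fitted curve at half-maximal effect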)
# Procedure, shortened: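 qHTS format: compounds tested as titrations against IL-1beta/TNF-alpha-activated HepG2 lysate JNK3 with biotin-GST-cJun substrate and 10 uM ATP at room temperature. Loss of anti-phospho-cJun AlphaScreen signal indicates inhibition.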
# [6] = target: 3',5'-cyclic-AMP phosphodiesterase 4B (Homo sapiens) (UniProt Q07343); test: qHTS Assay for Inhibitors of PDE-IV (AID 607; active = well fitted activation curve with a large enough effect in the main read-out, with a control signal flat, not every such curve was filed as active)
# Procedure, shortened: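 Live HEK293 cells with a modified cyclic nucleotide-gated (CNG) channel report intracellular cAMP via membrane-potential dye fluorescence (ex 535/em 590 nm). Endogenous PDE-IV was targeted. Compounds were tested at up to 22.9 uM final; RO 20-1724 100 uM served as control.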
# [7] = target: Guanine nucleotide-binding protein G(i) subunit alpha-1 (Homo sapiens) (UniProt P63096); test: qHTS Assay for Inhibitors of RGS12 GoLoco Motif Activity (Green Fluorophore) (AID 879);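 also: negative values mean loss of peptide binding seen as reduced polarization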
# Guanine nucleotide-binding protein G(i) subunit alpha-1 (Homo sapiens), sequence (P63096 whole entry, looked up): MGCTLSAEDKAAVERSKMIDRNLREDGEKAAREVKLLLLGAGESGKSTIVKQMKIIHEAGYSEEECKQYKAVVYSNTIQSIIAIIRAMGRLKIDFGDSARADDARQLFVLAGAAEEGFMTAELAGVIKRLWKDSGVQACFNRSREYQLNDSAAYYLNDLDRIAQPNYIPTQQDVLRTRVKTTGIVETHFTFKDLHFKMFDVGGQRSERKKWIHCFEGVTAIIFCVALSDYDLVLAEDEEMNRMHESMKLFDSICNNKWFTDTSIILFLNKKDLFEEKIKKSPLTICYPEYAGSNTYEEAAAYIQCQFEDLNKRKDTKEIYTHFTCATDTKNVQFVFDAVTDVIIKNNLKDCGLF
# Procedure, shortened: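 Fluorescence polarization assay: 50 nM Gαi1 with 10 nM FITC-labeled RGS12 GoLoco peptide in 10 mM Tris pH 7.5, 150 mM NaCl, 0.1 mM GDP, 0.05% NP40, 10 min at room temperature with compound.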
# [8] = target: Cytochrome P450 2C9 (Homo sapiens) (UniProt P11712); test: qHTS Assay for Inhibitors and Substrates of Cytochrome P450 2C9 (AID 883); also: nearly all actives have a fitted effect of over 60% in size
# Cytochrome P450 2C9 (Homo sapiens), sequence (P11712 whole entry, looked up): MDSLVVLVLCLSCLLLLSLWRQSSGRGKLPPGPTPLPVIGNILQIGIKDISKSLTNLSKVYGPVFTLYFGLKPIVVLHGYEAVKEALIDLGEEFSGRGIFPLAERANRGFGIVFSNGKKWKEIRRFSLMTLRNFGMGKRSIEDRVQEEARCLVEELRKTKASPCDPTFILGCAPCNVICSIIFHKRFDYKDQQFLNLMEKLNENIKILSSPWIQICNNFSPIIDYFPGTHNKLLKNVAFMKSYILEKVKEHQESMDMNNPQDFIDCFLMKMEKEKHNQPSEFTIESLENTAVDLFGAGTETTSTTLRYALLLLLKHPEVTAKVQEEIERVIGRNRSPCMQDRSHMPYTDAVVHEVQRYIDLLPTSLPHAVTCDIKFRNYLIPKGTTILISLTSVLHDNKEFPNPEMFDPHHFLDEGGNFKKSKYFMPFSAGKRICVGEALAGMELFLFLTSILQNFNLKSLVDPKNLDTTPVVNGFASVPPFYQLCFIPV
# Procedure, shortened: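 10nM CYP2C9 + 100uM Luciferin-H (=KM), 25mM KPO4; cpd 10 min 37C; NADPH regen, 60 min 37C; stop/detect with P450 Glo-Buffer 20 min; luminescence. Norm. to 57uM sulphaphenazole as full inhibition.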
# [9] = target: Cytochrome P450 3A4 (Homo sapiens) (UniProt P08684); test: qHTS Assay for Activators of Cytochrome P450 3A4 (AID 885); also: nearly all actives have a fitted effect of over 65% in size
# Cytochrome P450 3A4 (Homo sapiens), sequence (P08684 whole entry, looked up): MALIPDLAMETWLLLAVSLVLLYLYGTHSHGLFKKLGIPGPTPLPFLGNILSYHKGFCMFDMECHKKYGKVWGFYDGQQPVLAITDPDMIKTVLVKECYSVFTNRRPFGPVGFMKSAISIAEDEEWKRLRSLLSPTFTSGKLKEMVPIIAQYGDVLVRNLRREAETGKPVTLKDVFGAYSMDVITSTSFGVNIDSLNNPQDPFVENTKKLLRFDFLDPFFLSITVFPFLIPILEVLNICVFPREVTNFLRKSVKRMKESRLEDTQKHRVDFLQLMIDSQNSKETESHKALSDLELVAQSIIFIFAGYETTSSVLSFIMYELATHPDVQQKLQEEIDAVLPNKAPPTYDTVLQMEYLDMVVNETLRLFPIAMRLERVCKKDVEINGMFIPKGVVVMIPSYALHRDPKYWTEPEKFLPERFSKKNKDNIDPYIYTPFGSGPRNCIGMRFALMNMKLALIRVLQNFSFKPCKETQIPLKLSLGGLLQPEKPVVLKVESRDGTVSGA
# Procedure, shortened: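 Quantitative HTS format: compounds preincubated with 20nM human CYP3A4 and Luciferin-PPXE substrate at KM, reaction started by NADPH regeneration, stopped after 60 min, luciferase luminescence read 20 min later.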
# [10] = qHTS Assay for Identification of Small Molecule Agonists for Thrombopoietin (TPO) Signaling Pathway (AID 917)
# Procedure, shortened: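 Luminescence from a Glycoprotein IIb promoter–driven luciferase reporter served as read-out in murine Ba/F3 cells carrying the human TPO receptor. Cells, deprived of IL-3 overnight, received compounds with 26 pM TPO and were incubated 24 hrs at 37 C.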
# [11] = target: Muscarinic acetylcholine receptor M1 (Rattus norvegicus) (UniProt P08482); test: qHTS Assay for Antagonists of Acetylcholine Muscarinic M1 Receptor: Kinetic Measurement of Intracellular Calcium Response (AID 943);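 also: Fluo-4 calcium signal as peak divided by basal fluorescence over 4 min; nearly all actives have a fitted effect of over 75% in size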
# Muscarinic acetylcholine receptor M1 (Rattus norvegicus), sequence (P08482 whole entry, looked up): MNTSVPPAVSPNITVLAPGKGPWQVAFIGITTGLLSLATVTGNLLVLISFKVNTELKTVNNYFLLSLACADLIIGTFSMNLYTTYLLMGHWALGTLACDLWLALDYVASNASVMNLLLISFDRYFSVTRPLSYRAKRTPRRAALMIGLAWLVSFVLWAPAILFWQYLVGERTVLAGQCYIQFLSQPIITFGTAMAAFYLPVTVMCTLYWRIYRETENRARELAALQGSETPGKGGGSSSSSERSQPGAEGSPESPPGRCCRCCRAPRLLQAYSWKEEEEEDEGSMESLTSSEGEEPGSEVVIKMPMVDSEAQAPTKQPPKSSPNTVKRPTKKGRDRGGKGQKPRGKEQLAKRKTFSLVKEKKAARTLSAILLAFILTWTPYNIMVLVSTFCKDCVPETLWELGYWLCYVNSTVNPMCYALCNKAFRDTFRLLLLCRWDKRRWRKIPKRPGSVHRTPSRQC
# Procedure, shortened: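 CHO cells stably expressing rat M1 were loaded with no-wash Fluo-4 dye for 1 h at 37C, pre-incubated 10 min with compound, then challenged with EC80 carbachol (100 nM final); kinetic calcium read 4 min, peak/basal ratio.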
# [12] = target: Pyruvate kinase PKM (Homo sapiens) (UniProt P14618); test: qHTS Assay for Activators of Human Muscle Pyruvate Kinase (AID 954; active = well fitted curve in the direction sought with a large enough effect, not every such curve was filed as active)
# Pyruvate kinase PKM (Homo sapiens), sequence (P14618 whole entry, looked up): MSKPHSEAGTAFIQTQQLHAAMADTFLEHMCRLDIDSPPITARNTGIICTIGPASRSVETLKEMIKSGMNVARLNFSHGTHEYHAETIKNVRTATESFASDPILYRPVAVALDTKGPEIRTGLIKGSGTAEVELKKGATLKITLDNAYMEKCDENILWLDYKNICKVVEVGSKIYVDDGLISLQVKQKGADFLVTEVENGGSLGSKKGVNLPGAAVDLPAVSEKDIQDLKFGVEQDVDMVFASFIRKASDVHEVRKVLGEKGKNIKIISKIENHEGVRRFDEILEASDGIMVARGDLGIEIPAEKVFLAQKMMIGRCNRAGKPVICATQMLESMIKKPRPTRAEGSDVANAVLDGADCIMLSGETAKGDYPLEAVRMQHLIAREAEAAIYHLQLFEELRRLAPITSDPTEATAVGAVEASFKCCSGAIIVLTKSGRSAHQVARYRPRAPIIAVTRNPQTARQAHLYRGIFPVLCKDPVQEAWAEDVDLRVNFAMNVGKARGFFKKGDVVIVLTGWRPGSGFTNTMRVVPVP
# Procedure, shortened: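 Enzyme was run at intermediate activity so both inhibitors and activators could be detected. ATP formed from ADP and PEP by 0.1 nM human PKM2 during a 1 h room-temperature incubation was quantified by coupled luciferase luminescence.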
# [13] = target: Pyruvate kinase PKM (Homo sapiens) (UniProt P14618); test: qHTS Assay for Inhibitors of Human Muscle Pyruvate Kinase (AID 958); conditions: purified human PKM enzyme activity
# Procedure, shortened: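 PKM2, human, >95% pure, 0.1 nM; PEP 0.5 mM (Km), ADP 0.1 mM; 50 mM imidazole pH 7.2, 50 mM KCl, 0.01% Tween 20, 0.05% BSA; 1 h RT; luciferase luminescence readout.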
# [14] = target: Pyruvate kinase (Leishmania mexicana) (UniProt Q27686); test: qHTS Validation Assay for Activators of Leishmania Mexicana Pyruvate Kinase (AID 959)
# Pyruvate kinase (Leishmania mexicana), sequence (Q27686 2-499 E452W): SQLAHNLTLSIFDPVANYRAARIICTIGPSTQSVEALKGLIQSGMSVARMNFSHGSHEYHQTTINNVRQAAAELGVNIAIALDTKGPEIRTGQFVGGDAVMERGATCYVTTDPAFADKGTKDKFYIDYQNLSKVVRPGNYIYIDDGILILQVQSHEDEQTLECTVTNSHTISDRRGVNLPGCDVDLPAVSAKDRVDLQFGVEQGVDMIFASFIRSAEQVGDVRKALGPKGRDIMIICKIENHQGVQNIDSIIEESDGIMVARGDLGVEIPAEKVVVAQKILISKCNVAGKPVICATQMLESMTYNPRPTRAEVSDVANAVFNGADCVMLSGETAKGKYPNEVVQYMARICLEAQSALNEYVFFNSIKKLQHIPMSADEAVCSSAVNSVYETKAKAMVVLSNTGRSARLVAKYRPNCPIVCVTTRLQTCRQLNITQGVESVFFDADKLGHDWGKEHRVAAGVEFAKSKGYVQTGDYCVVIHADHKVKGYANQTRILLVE
# Procedure, shortened: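 An endpoint luciferase assay: 0.2 nM LmPYK E451W turns over 0.5 mM PEP with 0.1 mM ADP for 1 h at room temperature, pH 7.2, before PKLight addition. Values are normalized to DMSO-only wells.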
# [15] = target: Alpha-galactosidase A (Homo sapiens) (UniProt P06280); test: Counterscreen for Glucocerebrosidase Inhibitors: qHTS Assay for Human alpha-Galactosidase at pH 4.5 (AID 992)
# Alpha-galactosidase A (Homo sapiens), sequence (P06280 whole entry, looked up): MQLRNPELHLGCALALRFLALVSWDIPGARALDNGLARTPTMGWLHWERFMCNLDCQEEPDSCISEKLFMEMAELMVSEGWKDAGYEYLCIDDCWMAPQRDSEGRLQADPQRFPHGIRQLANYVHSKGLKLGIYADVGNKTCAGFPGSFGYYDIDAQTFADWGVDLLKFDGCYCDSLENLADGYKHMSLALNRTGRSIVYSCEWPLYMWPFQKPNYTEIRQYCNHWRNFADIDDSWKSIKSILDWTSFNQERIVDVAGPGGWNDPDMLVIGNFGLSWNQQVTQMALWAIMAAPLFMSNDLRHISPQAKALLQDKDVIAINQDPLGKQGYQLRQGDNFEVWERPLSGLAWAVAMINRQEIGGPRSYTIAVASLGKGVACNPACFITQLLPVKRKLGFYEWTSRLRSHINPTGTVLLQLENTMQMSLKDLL
# Procedure, shortened: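 Read-out is 4-methylumbelliferone fluorescence (365 nm excitation, 440 nm emission) after a pH 10 NaOH/glycine stop. Reactions held 2 nM enzyme and 80 uM substrate at pH 4.5 for 20 min at room temperature.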
# [16] = target: alpha-glucosidase (Oryza sativa, rice) (UniProt Q653V4); test: Counterscreen for Glucocerebrosidase Inhibitors: qHTS Assay for Rice alpha-Glucosidase at pH 5.0 (AID 997)
# Procedure, shortened: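 Rice alpha-glucosidase (4 nM final) with 400 uM 4-methylumbelliferyl-alpha-D-glucopyranoside in citrate buffer pH 5.0, 20 min at room temperature, stopped at pH 10; fluorescence 365/440 nm, compounds 0.7 nM–77 uM, AC50 from Hill fits.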
# [17] = qHTS Assay for Lipid Storage Modulators (AID 1519; calls by dose curve); conditions: Drosophila S3 cells, BODIPY lipid droplet/cell ratio, laser cytometry, cells loaded with oleic acid
# Procedure, shortened: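 Cells seeded at 5,000 per well were treated with compounds over a concentration series and loaded with oleic acid (400 uM, as added). Lipid droplet fluorescence (488 nm excitation, 500-530 nm channel) was read by laser-scanning cytometry and normalized to 20 uM Triacsin C.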
# [18] = target: DNA repair nuclease/redox regulator APEX1 (Homo sapiens) (UniProt P27695); test: qHTS Validation Assay for Inhibitors of the Human Apurinic/apyrimidinic Endonuclease 1 (APE1) (AID 1705;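 also: TAMRA fluorescence gain over two minutes as APE1 cuts a quenched THF abasic duplex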)
# DNA repair nuclease/redox regulator APEX1 (Homo sapiens), sequence (P27695 whole entry, looked up): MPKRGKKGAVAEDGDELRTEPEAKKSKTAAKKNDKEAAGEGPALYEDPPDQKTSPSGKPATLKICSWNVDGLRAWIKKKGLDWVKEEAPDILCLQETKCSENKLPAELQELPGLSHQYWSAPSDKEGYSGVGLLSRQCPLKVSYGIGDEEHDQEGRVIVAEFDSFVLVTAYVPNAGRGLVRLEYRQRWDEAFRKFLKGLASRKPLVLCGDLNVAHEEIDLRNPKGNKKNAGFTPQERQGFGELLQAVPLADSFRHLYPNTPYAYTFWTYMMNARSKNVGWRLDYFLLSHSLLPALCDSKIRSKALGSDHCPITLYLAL
# Procedure, shortened: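 qHTS, 1536-well. APE1 + cpd 15 min RT → 50 nM TAMRA/BHQ-2 THF-abasic dsDNA substrate → kinetic fluorescence, 3 reads/60 s; delta(read3−read1) = reaction progress. No-enzyme buffer = negative control.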
# [19] = Counterscreen for APE1 Inhibitors: Fluorescent Dye Displacement Validation Assay (AID 1707)
# Procedure, shortened: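 ThO 250 nM + dsDNA 50 nM (THF abasic site, 5'-TAMRA), Tris-HCl pH7.5/50mM NaCl/2 mM MgCl2/0.01% Tween-20; compounds pin-transferred; ex 480/em 540 nm endpoint. Neutral = no compound; no-DNA ThO wells = negative control.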
structure (smiles),measurement,setting,value
N#C/C(=C\c1ccc(O)c(O)c1)C(=O)Nc1ccccc1,Potency,[1],2 µM (active) and 501 nM (active)
same,"activity change, negative = inhibition",[2],6.23% (inactive)
same,Potency,[3],> 46 µM (inactive)
same,Potency,[4],> 46 µM (inactive)
same,Potency,[5],12.6 µM (active)
same,Potency,[6],inactive
same,outcome,[7],inactive
same,Potency,[8],inactive
same,Potency,[9],inactive
same,Potency,[10],inactive
same,Potency,[11],inactive
same,outcome,[12],inactive
same,Potency,[13],25.1 µM (active)
same,Potency,[14],inactive
same,outcome,[15],inactive
same,outcome,[16],inactive
same,"activity change, negative = inhibition",[17]; at 57.5 µM (top of the series),-21.4% (inactive)
same,max response,[17]; measured here: cell count channel max response,-56.6%
same,max response,[17]; measured here: lipid channel max response,-66.1%
same,Potency,[18],inactive
same,Potency,[19],inactive
